From PubChem BioAssay (NCI)
The panel holds about 79,000 compounds, 15% with a hit somewhere; the sample as a whole holds those more often. Unmarked numbers belong to inactive results. Activity calls are given as the source filed them. No stated cut-off is given here; in the data, active means growth inhibition above about 70%; inactive means the rest.

Assay: NCI Yeast Anticancer Drug Screen. Data for the CLN2oe strain (AID 163);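 further: 0% = growth of vehicle-only control cultures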
Details: S. cerevisiae CLN2oe strain, active compounds read high
Protocol: Growth inhibition of yeast strains with defined genetic alterations is measured as a screen for potential anti-cancer activity. Selected strains with alterations in DNA damage repair or cell cycle control were exposed to compounds and growth inhibition was measured relative to vehicle treated controls. The strain used in this assay is CLN2oe

SMILES | growth inhibition (at 1.2 µM) [%] | growth inhibition (at 3.7 µM) [%] | growth inhibition (at 11.0 µM) | growth inhibition (at 33.0 µM) | growth inhibition (at 100.0 µM)
NC(N)=NC(N)=Nc1ccccc1 (tested in a mixture with another compound) | -2 | -6 | -13% | -1% | 37%
O=C(NCCCCN1CC2CCCC2C1)C(C1CCCCC1)C1CCCCC1 (stereo not given) | 11 | 13 | 32% | 87% (active) | 98% (active)
Nc1ccc2c(c1)C(=O)c1c(F)cccc1-2 | -1 | 4 | 8% | 14% | 32%
COc1ccc(N=c2cc(-c3ccccc3)oc3ccccc23)cc1 | -6 | -1 | -6% | -8% | -10%
CNCC(C)CNC | 15 | 6 | -1% | -7% | -12%
Cc1cccc(C)c1NC(=O)C(C#N)C1=C(Cl)C(=O)c2ccccc2C1=O (stereo not given) | 3 | 16 | 77% (active) | 97% (active) | 96% (active)
CCCCCCCCSC1=C(Cl)C(=O)C(OC)=C(OC)C1=O | -16 | -6 | 21% | 33% | 80% (active)
NCCOc1ccc(/C(=C(/Cl)c2ccccc2)c2ccccc2)cc1 | 18 | 12 | 36% | 98% (active) | 96% (active)
